PubChem BioAssay AID1671188 (National Center for Advancing Translational Sciences (NCATS), 2021)
Out of some 100,000 compounds screened, about 250 (0.25%) were called active. Roughly 7% stayed inconclusive and do not appear here. The sample holds actives, similar compounds and a random draw of the others, so the mix is not that of the screen. Calls follow the shape of the dose curve; as a rule, active = well fitted inhibition curve with a large enough effect; inconclusive = small, poorly fitted or top-dose-only effect; inactive = flat fitted curve, though single readings scatter.

Each compound was assayed against Alanine aminotransferase 2 (Homo sapiens) (UniProt Q8TD30) (assay: Primary qHTS assay for inhibitors of Glutamate pyruvate transaminase 2 (GPT2)). Settings: Recombinant GPT2, coupled pyruvate oxidase/HRP Amplex Red fluorescence; series mostly up to 57.7 µM; activity change, negative = inhibition: at the top concentration.
Procedure: Assay Provider: Zhenghe John Wang Ph.D.
Case Western Reserve University, Cleveland OH
Glutamate pyruvate transaminase 2 (GPT2) catalyzes the reversible transamination of glutamate and pyruvate to provide a-ketoglutarate and alanine. We have optimized an assay for GPT2 enzymatic activity that couples pyruvate formation to detection of fluorescence using an established pyruvate oxidase/horseradish peroxidase / Amplex Red system.
Screening conditions were 250uM a-KG, 2mM L-alanine, and 10ng/uL GPT2 in […] of solution; 10uL of Amplex reaction mix (outlined below) were added so that final concentrations of Amplex reagents in 50uL were 0.2mM ThPP, 0.2U/mL PO and HRP, and 50uM Amplex.
NOTE: The volume of GPT2 in the system depends on the activity of it. The activity is different every batch. You need to test the activity before the assay. For full plate assay with automation, plate 20uL of GPT2 buffer to pin into, then add 10uL of GPT2 dilution followed immediately by 10uL of substrate dilution. 2 Columns of the plate were devoted to GPT2 buffer ([…] PH7.5, 0.0001% Tween) + 50uM AOA (known GPT2 inhibitor) to serve as a positive control. Complete the assay as normal. Amplex-red buffer: […] PH7.5, 1 mM EDTA, 1 mM MgCl2.
1. Combine a-KG and L-alanine at desired concentrations and incubate for at least 10 minutes at 37C. Stocks of L-alanine and a-KG are diluted in distilled water. However, the stocks were diluted in GPT2 buffer for the assay.
2. Prepare GPT2 dilution at the desired concentration in GPT2 buffer.
3. Plate 40uL of GPT2 dilution with 40uL of substrate dilution and let incubate for 30 minutes at room temperature.
4. Add 20uL of Amplex reaction mix prepared as follows: 1.5uL 200U/mL Horseradish Peroxidase, 200mM Thiamine Pyrophosphate, 200U/mL Pyruvate Oxidase; 7.5uL 10mM Amplex Red; 288uL Amplex Buffer.
5. Incubate for 30 minutes at room temperature in the dark, then image using AM_Amplex_Fluorescence on plate reader nearest the window.
% is scaled to controls: 0 for no effect and ±100 for the full control effect; potency is read from the fitted curve at half-maximal effect.
Also: nearly all actives have a fitted effect of over 60% in size.

Chain of Alanine aminotransferase 2 (Homo sapiens) (Q8TD30 whole entry, looked up): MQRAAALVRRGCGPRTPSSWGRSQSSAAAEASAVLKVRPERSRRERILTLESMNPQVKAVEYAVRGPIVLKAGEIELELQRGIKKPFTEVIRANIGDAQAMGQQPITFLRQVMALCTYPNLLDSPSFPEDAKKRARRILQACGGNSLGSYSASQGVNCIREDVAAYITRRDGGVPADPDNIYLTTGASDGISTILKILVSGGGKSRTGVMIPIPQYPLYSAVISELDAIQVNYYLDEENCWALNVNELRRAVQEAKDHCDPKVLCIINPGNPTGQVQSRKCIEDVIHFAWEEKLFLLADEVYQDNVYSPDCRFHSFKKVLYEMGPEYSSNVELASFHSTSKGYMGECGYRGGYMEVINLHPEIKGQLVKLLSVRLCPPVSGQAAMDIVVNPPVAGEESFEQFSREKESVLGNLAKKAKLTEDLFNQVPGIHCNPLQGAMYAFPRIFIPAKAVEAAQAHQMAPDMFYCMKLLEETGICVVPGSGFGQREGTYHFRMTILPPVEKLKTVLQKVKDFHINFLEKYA

Compound	activity change, negative = inhibition	outcome	Potency
Cc1ccc(CN2CCC3(CC2)CN(C2CCC2)CC3CO)o1 (stereo not drawn)	1.81% (inactive)	–	–
CC1(C(=O)N2CCN(c3ccccn3)CC2)CCCc2cnc(Nc3cccnc3)nc21 (stereo not drawn)	-3.53% [at 88.5 µM] (inactive)	–	–
COCc1cc(=O)n(CC(=O)Nc2cc(C)cc(C)c2)c(N2CCOCC2)n1	–	inactive	–
CC(NC(=O)c1ccc(C(C)(C)C)cc1)C(=O)N1CCN(c2ccccn2)CC1 (stereo not drawn)	-5.47% (inactive)	–	–
COCCC1(CO)CCCN(C(=O)c2ccc(S(N)(=O)=O)cc2)C1 (stereo not drawn)	4.37% (inactive)	–	–
CN(C)C(=O)NC1CCN(c2nc3ncccc3o2)CC1	–	inactive [at 88.5 µM]	–
Cc1ccccc1CN1CCCn2nc(C)c(-c3cccnc3N3CCOCC3)c21	–	inactive [at 88.5 µM]	–
COc1ccc(NC(=O)N2CCC(O)(c3csc(CN4CCc5ccccc5C4)n3)CC2)cc1	–	inactive	–
Cc1ccc(S(=O)(=O)N2CCCC(CCC(=O)NC3CCCCC3)C2)cc1 (stereo not drawn)	1.92% (inactive)	–	–
COc1ccccc1CN1CC[C@@H](CO)N(C)c2ncccc2C1	-5.98% [at 88.5 µM] (inactive)	–	–
COc1ccc(C(=O)N2CCN(C(C(=O)O)c3cccc(O)c3)CC2)cc1 (stereo not drawn)	-24.9% (inactive)	–	–
O=C(NCC1CCCO1)c1csc(N2CCN(c3ccccc3F)CC2)n1 (stereo not drawn)	-18.5% (inactive)	–	–
COc1cccc(N2C(=O)NC(=NC3CCCCC3)C23CCN(CC2CCCCC2)CC3)c1	–	inactive	–
CCC(=O)N1CCCC(Cc2ncc(C)n2C(C)C)C1 (stereo not drawn)	–	inactive	–
COC(=O)[C@@H]1CN(C(=O)c2cccnc2)CCN1C(C)=O	-50.5% [at 88.5 µM] (inactive)	–	–
O=C1CC(c2noc(-c3cc(Cl)ccc3F)n2)CN1c1ccc(F)cc1 (stereo not drawn)	–	inactive	–
O=C(c1cnccn1)N1CCC(N2C(=O)C(OCC3CC3)C23CCOCC3)CC1 (stereo not drawn)	-7.16% (inactive)	–	–
COC(=O)c1cccc(NC(=S)N[C@H]2CO[C@H]3[C@@H]2OC[C@H]3OC(=O)Nc2ccc(Oc3ccccc3)cc2)c1	–	inactive	–
COc1ccc(-n2nc(C)c([C@H]3C=C[C@@H](OC(=O)Nc4cccc(F)c4)C3)c2C)cc1	-5.57% [at 88.5 µM] (inactive)	–	–
Cc1cc(Cl)ccc1S(=O)(=O)N1CCn2c(nn(CC3CC3)c2=O)C1	1.51% (inactive)	–	–
O=C(C1CCCN(Cc2cccc(-c3ccc(F)cc3F)c2)C1)N1CCCCC1 (stereo not drawn)	-2.29% (inactive)	–	–

Compound	activity change, negative = inhibition	outcome	Potency
O=C(NC1CCN(C(=O)c2ccc(-c3cncnc3)cc2)CC1)c1ccccn1	4% (inactive)	–	–
O=C(NCCc1ccccn1)C1CCCN(c2nc(-c3ccccc3)nc3c2CCC3)C1 (stereo not drawn)	2.94% (inactive)	–	–
COc1ccc(-c2cc(-c3cccc4[nH]ncc34)cn3cncc23)cn1	-3.99% [at 88.5 µM] (inactive)	–	–
CC(C)(O)CCc1cccc(C(=O)NC2CCN(c3ncccc3C#N)CC2)c1	-5.56% (inactive)	–	–
COc1cccc(-c2ccc(C(=O)N3CCC(NC(=O)Cc4ccc(F)cc4)CC3)cc2)c1	–	inactive	–
C=CCN(C)C(=O)C[C@@H]1c2nc(NC(=O)c3ccc(C(C)(C)C)cc3)sc2C[C@@H]2[C@](C)(CO)[C@H](O)CC[C@]21C	1.21% (inactive)	–	–
COC(=O)[C@@H]1Cc2ncn(Cc3ccc(Cl)cc3)c2CN1Cc1ccc(N(C)C)cc1	2.35% (inactive)	–	–
O=S(=O)(Cc1ccccc1)N1CC(c2nc(-c3ccncc3)no2)C1	–	inactive	–
COCCN1C[C@H]2CN(C(=O)c3ccc(C(F)(F)F)cc3)CCN2C1=O	–	inactive	–
Cc1nc(-c2c3n(c(=O)n(Cc4ccc(F)c(F)c4)c2=O)CCCC3)no1	–	inactive	–
CC(=O)/C(C)=N/O	–	–	20 µM (active)
COc1cc2c(cc1CN1C[C@H]3CC[C@@H]1CN(C(=O)c1cnccn1)C3)CCC2	-13.2% (inactive)	–	–
Cc1ccncc1C(=O)N1CCC(Cn2c(C)cnc2-c2cccnc2)CC1	-12.9% (inactive)	–	–
COCCN1C(=O)N(CCc2ccccc2)C(=O)C12CCN(C/C=C/c1ccccc1)CC2	0.511% (inactive)	–	–
CC[C@H]1CN(S(=O)(=O)c2ccc(OC)cc2)CC[C@H]1CC(=O)Nc1ccccc1	-8.11% [at 88.5 µM] (inactive)	–	–
C#CCN(Cc1nc(-c2cc(OC)ccc2F)oc1C)C1CCCCC1	–	inactive	–
CN1CCN(C(=O)c2ccc(-c3nnc4ccc(NC(=O)C5CCC5)cn34)cc2)CC1	–	inactive	–
CCCN(C)c1nccnc1OC1CCN(C(=O)c2ccnn2C)C1 (stereo not drawn)	2.99% (inactive)	–	–
Cc1cc(S(=O)(=O)NCC2CCOCC2)ccc1F	-5.6% (inactive)	–	–
O=C(NCc1ccc(Cl)nc1)c1c[nH]c2cccnc12	–	inactive	–
CN(CC1CCOCC1)C(=O)c1ccccc1	-2.97% (inactive)	–	–

Compound	activity change, negative = inhibition	outcome	Potency
CCOc1ccc(CCCC(=O)N2CC[C@@](C)(O)[C@@H](O)C2)cc1C	3.96% (inactive)	–	–
Cn1nccc1-c1cccc(-c2nc(N3CCOCC3)n(C)n2)c1	-1.34% (inactive)	–	–
COc1ccc(CN2CCN(c3nc4ccccc4o3)CC2CCO)cc1C (stereo not drawn)	-2.15% [at 11.5 µM] (inactive)	–	–
O=S(=O)(c1ccc(F)cc1)N1CCCC(Cc2noc(-c3ccccc3)n2)C1 (stereo not drawn)	–	inactive	–
Cn1cc(CN2CCOC[C@H]2c2ncc(-c3cccc(F)c3)[nH]2)c2ccccc21	-3.28% [at 88.5 µM] (inactive)	–	–
Cc1cc(C)c(C(=O)N2CCOC(Cc3ccc(F)cc3)C2)o1 (stereo not drawn)	1.05% (inactive)	–	–
Cn1cc(CN2CCCN(C(=O)c3ccco3)CC2)c(-c2ccc(C3CCCCC3)cc2)n1	-7.7% (inactive)	–	–
CN1CCN(C(C)(CN)c2ccccn2)CC1 (stereo not drawn)	–	inactive	–
OCC1(CN2CCCC2)CCN(Cc2ccc(OC(F)(F)F)cc2)CC1	–	inactive	–
O=C(N1CCC(Cc2nc(-c3ccccc3)n[nH]2)C1)C1(c2ccccc2)CC1 (stereo not drawn)	–	inactive	–
NC1(C(=O)NCCC2CCCN(Cc3ccc4occc4c3)C2)CC1 (stereo not drawn)	-9.89% (inactive)	–	–
O=C1NC2(CCN(Cc3ccc(F)cc3)C2)OCc2ccccc21 (stereo not drawn)	–	inactive [at 88.5 µM]	–
COc1cccc(NC(=O)O[C@@H]2CO[C@H]3[C@@H]2OC[C@@H]3Nc2nccc(-c3cccs3)n2)c1	-1.4% (inactive)	–	–
O=C(c1cc(Cl)ccc1F)N1CCN(c2cc(C(F)(F)F)ncn2)CC1	–	inactive	–
Cc1cc(N)n(CC(=O)N[C@@H]2COCC[C@H]2Oc2ccc(C(N)=O)cc2)n1	2.4% (inactive)	–	–
COc1cccc(-c2cccc(C(=O)N3CCN(C(=O)Cc4ccc(F)cc4)CC3)c2)c1	-11.3% (inactive)	–	–
Cc1ccc(C(=O)N2C[C@@H](Oc3ccccc3)C[C@H]2C(=O)N2CCCC2)cn1	-20.6% (inactive)	–	–
CN(C)C(=O)CCc1ccc2c(c1)CN(Cc1cn[nH]c1-c1ccc(F)cc1)CCO2	-9.05% (inactive)	–	–
O=C(NCCc1ccccc1)C1CN(C2CCCCC2)C(=O)N1 (stereo not drawn)	2.65% [at 88.5 µM] (inactive)	–	–
Fc1cccc(C2CCCCCN2Cc2cn(-c3ccccc3)nn2)c1 (stereo not drawn)	-3.5% [at 11.5 µM] (inactive)	–	–
O=C(Nc1ccccc1)N1CCCC(C(=O)N2CCCC(c3nc4ncccc4[nH]3)C2)C1 (stereo not drawn)	-5.86% (inactive)	–	–
